# Data from the supplement of paper PMC10849652.
# Targets with a hit are over-represented here; the source holds about 8,800 in all. About 0.5% of all pairs of compound and target were hits. Values without a mark were called inactive.
# What was measured:
# Experiment in all cases: log2 fold change, soluble protein after heating vs DMSO (PISA); higher = thermal stabilisation; K562 lysate, 10 uM; active = over 0.2 and 3.5 SD of the protein, either way, in both replicates (recomputed)
# nilotinib = compound: Cc1cn(-c2cc(NC(=O)c3ccc(C)c(Nc4nccc(-c5cccnc5)n4)c3)cc(C(F)(F)F)c2)cn1 [nilotinib]
# Method in brief: (§1)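 Soluble protein was defined as the supernatant remaining after 21,000xg for 90 min, following pooling of heated aliquots and adjustment to 0.5% NP-40 at 4°C. Before that, crude K562 extract at 1 mg/mL protein in PBS pH 7.4 with 1 mM MgCl2 was treated with 10 μM compound for 30 min and heated for 3 min across 48°C-58°C. Quantification used TMTpro 16plex LC-MS/MS with channel sums equalised, and values are log-two fold changes in thermal stability relative to solvent controls from duplicates.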
# [1] = compound: Cc1nc(Nc2n[nH]c3c2CN(C(=O)N[C@H](CN(C)C)c2ccccc2)C3(C)C)c2sccc2n1
# Method in brief: as §1
# dasatinib = compound: Cc1nc(Nc2ncc(C(=O)Nc3c(C)cccc3Cl)s2)cc(N2CCN(CCO)CC2)n1 [dasatinib]
# Method in brief: as §1
# [2] = compound: Cc1ncc(-c2ccnc(Nc3ccc(S(C)(=O)=O)cc3)n2)n1C(C)C
# Method in brief: as §1
# [3] = compound: Cn1cc(-c2ccc3c(c2)CCN3C(=O)Cc2cccc(C(F)(F)F)c2)c2c(N)ncnc21
# Method in brief: as §1
# quisinostat = compound: Cn1cc(CNCC2CCN(c3ncc(C(=O)NO)cn3)CC2)c2ccccc21 [quisinostat]
# Method in brief: as §1
# tipifarnib = compound: Cn1cncc1[C@@](N)(c1ccc(Cl)cc1)c1ccc2c(c1)c(-c1cccc(Cl)c1)cc(=O)n2C [tipifarnib]
# Method in brief: as §1
# [4] = compound: NC(=O)Nc1cc(-c2cccc(F)c2)sc1C(=O)N[C@H]1CCCNC1
# Method in brief: as §1
# [5] = compound: NC(=O)c1cnc(N[C@@H]2CCCC[C@@H]2N)nc1Nc1cccc(-n2nccn2)c1
# Method in brief: as §1
# [6] = compound: NC1(c2ccc(-c3nc4ccn5c(=O)[nH]nc5c4cc3-c3ccccc3)cc2)CCC1
# Method in brief: as §1
# [7] = compound: NCC(=O)Nc1ccc(-n2nc(C(F)(F)F)cc2-c2ccc3c(ccc4ccccc43)c2)cc1
# Method in brief: as §1
# vorinostat = compound: O=C(CCCCCCC(=O)Nc1ccccc1)NO [vorinostat]
# Method in brief: as §1
# silmitasertib = compound: O=C(O)c1ccc2c(c1)nc(Nc1cccc(Cl)c1)c1ccncc12 [silmitasertib]
# Method in brief: as §1
# [8] = compound: O=C1NC(=O)C(c2cnc3ccccn23)=C1c1cn2c3c(cc(F)cc13)CN(C(=O)N1CCCCC1)CC2
# Method in brief: as §1
# entospletinib = compound: c1cn2cc(-c3ccc4cn[nH]c4c3)nc(Nc3ccc(N4CCOCC4)cc3)c2n1 [entospletinib]
# Method in brief: as §1
# UniProt Q9BSD7, sequence (Q9BSD7 whole entry, looked up): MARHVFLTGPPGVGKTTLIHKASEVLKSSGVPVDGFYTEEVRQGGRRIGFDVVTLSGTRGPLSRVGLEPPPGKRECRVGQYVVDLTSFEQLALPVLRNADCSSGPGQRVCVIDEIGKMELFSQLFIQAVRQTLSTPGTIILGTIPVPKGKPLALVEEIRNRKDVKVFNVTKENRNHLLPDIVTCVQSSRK
# UniProt Q9BPZ3, sequence (Q9BPZ3 whole entry, looked up): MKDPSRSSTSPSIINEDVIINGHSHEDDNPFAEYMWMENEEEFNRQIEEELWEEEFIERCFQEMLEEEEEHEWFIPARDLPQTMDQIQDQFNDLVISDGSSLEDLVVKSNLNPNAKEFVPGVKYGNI
# UniProt O94832, sequence (O94832 whole entry, looked up): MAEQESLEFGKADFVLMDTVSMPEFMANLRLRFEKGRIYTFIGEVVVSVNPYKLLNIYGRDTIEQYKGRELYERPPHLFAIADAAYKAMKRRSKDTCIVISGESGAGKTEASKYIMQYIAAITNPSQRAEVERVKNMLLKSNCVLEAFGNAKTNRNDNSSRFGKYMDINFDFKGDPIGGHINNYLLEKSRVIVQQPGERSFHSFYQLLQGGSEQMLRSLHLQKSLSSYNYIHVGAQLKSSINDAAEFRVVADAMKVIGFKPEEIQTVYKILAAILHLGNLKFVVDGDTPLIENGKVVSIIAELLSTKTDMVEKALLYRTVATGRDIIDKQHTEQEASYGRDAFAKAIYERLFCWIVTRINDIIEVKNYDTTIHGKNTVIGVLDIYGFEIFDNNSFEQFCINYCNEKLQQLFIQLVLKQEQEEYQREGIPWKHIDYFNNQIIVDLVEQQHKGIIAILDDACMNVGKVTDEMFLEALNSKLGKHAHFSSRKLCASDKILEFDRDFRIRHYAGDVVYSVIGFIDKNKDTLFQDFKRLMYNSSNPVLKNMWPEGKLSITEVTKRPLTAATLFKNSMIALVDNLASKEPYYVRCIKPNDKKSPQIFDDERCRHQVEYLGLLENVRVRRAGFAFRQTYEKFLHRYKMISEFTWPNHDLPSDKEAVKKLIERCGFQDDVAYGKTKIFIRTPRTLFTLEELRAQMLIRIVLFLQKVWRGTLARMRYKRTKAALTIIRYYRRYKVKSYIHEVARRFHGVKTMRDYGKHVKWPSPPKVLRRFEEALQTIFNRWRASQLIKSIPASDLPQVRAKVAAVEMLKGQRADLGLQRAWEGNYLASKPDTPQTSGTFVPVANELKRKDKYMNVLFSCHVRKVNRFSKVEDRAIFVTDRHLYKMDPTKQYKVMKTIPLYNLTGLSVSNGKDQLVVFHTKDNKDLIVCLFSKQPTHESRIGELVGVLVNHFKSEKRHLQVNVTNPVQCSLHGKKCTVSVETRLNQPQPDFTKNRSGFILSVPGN
# UniProt Q6ZNJ1, sequence (Q6ZNJ1 whole entry, looked up): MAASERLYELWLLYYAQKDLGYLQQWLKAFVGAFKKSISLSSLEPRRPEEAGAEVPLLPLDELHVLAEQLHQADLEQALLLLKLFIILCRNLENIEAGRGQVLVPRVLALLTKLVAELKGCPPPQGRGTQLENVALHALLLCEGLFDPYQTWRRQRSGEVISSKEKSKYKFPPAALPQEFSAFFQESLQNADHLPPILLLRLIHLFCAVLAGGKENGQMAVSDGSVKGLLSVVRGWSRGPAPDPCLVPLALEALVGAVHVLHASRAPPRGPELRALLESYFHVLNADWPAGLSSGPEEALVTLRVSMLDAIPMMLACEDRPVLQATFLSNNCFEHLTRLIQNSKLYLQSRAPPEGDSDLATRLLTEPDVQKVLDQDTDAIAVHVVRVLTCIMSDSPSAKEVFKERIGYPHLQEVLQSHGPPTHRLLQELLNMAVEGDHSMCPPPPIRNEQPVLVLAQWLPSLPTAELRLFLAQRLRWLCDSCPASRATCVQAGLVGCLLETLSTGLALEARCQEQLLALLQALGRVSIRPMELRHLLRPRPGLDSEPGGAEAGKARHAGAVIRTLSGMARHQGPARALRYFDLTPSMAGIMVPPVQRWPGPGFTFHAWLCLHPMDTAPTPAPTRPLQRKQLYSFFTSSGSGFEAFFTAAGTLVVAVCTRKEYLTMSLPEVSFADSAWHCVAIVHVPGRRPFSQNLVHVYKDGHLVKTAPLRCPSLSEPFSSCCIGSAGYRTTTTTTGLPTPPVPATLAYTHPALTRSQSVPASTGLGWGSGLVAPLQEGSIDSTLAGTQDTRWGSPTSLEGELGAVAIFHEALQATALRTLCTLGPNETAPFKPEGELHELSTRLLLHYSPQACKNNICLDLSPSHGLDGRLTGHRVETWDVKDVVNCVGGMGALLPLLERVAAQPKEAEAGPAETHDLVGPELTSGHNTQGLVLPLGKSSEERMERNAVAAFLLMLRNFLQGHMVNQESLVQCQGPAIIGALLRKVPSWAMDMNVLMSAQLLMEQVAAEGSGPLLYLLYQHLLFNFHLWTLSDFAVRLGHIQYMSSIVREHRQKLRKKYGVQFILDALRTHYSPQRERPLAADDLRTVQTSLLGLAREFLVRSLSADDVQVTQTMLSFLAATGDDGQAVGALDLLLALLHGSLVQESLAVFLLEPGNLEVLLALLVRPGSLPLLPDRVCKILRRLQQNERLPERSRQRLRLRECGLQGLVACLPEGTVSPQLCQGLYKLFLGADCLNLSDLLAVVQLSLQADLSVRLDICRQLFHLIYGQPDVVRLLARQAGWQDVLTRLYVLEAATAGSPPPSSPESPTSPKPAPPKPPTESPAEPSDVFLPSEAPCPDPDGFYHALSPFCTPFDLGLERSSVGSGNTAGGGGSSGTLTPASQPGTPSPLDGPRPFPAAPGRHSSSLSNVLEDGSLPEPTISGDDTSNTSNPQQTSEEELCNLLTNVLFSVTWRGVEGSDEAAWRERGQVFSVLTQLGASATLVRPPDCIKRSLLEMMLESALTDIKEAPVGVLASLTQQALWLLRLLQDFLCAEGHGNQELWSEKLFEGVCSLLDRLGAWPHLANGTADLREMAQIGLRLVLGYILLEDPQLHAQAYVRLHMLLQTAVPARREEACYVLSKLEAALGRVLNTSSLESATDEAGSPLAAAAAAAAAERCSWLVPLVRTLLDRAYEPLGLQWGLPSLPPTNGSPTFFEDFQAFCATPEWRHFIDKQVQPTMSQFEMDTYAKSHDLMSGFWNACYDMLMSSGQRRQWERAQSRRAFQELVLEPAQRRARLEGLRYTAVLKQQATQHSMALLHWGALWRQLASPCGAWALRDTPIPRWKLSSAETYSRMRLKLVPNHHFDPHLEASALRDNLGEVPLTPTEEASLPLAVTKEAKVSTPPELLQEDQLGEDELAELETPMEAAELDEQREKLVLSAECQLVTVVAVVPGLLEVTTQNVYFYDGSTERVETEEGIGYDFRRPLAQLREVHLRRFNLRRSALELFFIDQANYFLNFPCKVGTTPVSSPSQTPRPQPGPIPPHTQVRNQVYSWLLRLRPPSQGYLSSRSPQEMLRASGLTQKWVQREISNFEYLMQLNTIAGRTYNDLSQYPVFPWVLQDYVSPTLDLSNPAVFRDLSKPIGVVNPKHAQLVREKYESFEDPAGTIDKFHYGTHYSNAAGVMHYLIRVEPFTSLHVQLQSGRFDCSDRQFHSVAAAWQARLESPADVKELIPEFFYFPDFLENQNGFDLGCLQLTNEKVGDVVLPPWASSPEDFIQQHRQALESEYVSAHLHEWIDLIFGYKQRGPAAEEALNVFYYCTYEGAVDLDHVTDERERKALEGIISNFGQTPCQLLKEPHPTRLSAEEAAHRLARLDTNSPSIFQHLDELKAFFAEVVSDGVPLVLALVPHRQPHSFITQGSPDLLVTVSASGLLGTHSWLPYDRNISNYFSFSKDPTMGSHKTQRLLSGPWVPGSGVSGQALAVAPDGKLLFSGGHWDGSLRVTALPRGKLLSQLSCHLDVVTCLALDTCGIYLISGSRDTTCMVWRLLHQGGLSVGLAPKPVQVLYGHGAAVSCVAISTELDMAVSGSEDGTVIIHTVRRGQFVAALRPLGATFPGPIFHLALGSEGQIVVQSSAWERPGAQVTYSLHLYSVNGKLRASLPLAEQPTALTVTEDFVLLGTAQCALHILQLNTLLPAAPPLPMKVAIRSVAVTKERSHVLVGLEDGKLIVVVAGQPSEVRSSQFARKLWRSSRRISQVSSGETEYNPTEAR
# UniProt Q9NPF4, sequence (Q9NPF4 whole entry, looked up): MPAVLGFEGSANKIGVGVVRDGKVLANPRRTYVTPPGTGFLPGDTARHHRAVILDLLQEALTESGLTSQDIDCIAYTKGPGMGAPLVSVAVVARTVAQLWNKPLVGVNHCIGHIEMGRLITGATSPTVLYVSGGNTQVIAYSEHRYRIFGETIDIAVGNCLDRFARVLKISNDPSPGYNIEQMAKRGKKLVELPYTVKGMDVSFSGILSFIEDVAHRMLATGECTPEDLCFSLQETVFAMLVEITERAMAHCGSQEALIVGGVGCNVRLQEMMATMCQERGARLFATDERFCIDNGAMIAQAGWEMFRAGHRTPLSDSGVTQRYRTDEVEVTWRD
# UniProt Q9Y314, sequence (Q9Y314 whole entry, looked up): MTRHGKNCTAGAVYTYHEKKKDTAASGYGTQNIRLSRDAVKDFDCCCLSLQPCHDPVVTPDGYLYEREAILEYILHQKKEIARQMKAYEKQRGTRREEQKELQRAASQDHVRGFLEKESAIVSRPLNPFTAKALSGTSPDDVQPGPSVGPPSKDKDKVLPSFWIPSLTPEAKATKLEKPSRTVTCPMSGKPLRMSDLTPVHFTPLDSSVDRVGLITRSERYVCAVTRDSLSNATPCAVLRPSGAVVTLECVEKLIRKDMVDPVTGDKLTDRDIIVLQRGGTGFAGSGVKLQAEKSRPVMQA
# UniProt P40261, sequence (P40261 whole entry, looked up): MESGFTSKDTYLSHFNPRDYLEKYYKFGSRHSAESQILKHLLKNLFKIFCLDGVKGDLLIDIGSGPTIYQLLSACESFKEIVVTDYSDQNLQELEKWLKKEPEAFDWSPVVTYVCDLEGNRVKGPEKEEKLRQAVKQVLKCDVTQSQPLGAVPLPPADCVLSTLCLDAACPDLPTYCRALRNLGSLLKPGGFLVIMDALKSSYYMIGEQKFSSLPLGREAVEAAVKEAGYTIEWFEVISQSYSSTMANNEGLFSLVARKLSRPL
Target,log2 fold change (nilotinib),log2 fold change [1],log2 fold change (dasatinib),log2 fold change [2],log2 fold change [3],log2 fold change (quisinostat),log2 fold change (tipifarnib),log2 fold change [4],log2 fold change [5],log2 fold change [6],log2 fold change [7],log2 fold change (vorinostat),log2 fold change (silmitasertib),log2 fold change [8],log2 fold change (entospletinib)
NCAPD3 (UniProt P42695),0.005,-0.022,-0.041,0.005,0.005,-0.06,0.005,0.078,-0.014,-0.028,-0.005,-0.562 (active),0.034,-0.022,-0.007
NELFCD (UniProt Q8IXH7),-0.024,0.015,-0.019,-0.025,0.034,-0.083,-0.032,0.046,0.013,-0.031,0.023,-0.322 (active),0.049,-0.005,0.032
NMRAL1 (UniProt Q9HBL8),-0.017,0.004,-0.035,-0.005,-0.039,0.025,0.01,-0.021,0.012,0.045,-0.023,-0.009,0.047,-0.04,0.012
NCAPG (UniProt Q9BPX3),0.01,0.002,-0.062,0,0.007,-0.08,0,0.012,-0.004,-0.019,-0.001,-0.283 (active),0.029,-0.003,-0.002
NNT (UniProt Q13423),-0.017,0.001,0.003,0.002,0.002,0.01,0.009,-0.021,0.002,0.001,0.02,0.023,-0.001,-0.036,-0.01
NTPCR (UniProt Q9BSD7),0.019,-0.01,-0.061,0.056,0.032,-0.088,0.003,0.028,0.017,-0.027,0.014,-0.331 (active),0.029,0.003,0.059
MSI2 (UniProt Q96DH6),-0.089,0.011,0.01,0.009,0.049,0.023,-0.057,0.029,0.028,-0.016,0.053,-0.046,-0.021,-0.052,0.033
NSUN2 (UniProt Q08J23),0.013,-0.004,-0.023,-0.005,0.022,0.007,0.027,0.024,-0.009,-0.011,0.004,-0.42 (active),0.03,-0.007,0.011
NFIC (UniProt P08651),-0.058,-0.162,0.014,-0.114,0.022,-0.072,0.014,0.029,0.098,0.016,0.063,-0.083,-0.026,-0.032,-0.025
MTMR6 (UniProt Q9Y217),-0.04,0.063,-0.036,-0.026,-0.076,-0.116,-0.024,0.086,-0.007,-0.032,-0.018,-0.276 (active),0.027,-0.027,0.003
NOSIP (UniProt Q9Y314),0.005,0.009,-0.018,0.027,-0.019,-0.151,-0.021,0.003,-0.015,0.006,-0.015,-0.809 (active),-0.047,0.002,0.013
NNMT (UniProt P40261),-0.044,-0.01,0.058,0.03,0.003,-0.145,-0.008,0.004,0.035,-0.033,0.014,-0.104,0.014,0.03,-0.004
OSGEP (UniProt Q9NPF4),-0.005,0.008,0.002,0.018,0.025,-0.006,0.026,-0.012,-0.027,0.03,-0.001,-0.038,-0.109,0.016,0.002
MVB12A (UniProt Q96EY5),-0.025,-0.05,0.006,0.008,0.04,0.033,0.032,0.022,-0.009,0.036,-0.002,-0.812 (active),-0.016,0.016,0.042
NBEAL2 (UniProt Q6ZNJ1),0.031,-0.008,-0.069,0.036,0.029,-0.077,-0.017,0.033,0.014,0.06,-0.025,-0.341 (active),0.047,0.02,0.026
MYCBP (UniProt Q99417),-0.034,0.041,0.019,0.055,-0.011,-0.058,-0.011,-0.038,-0.02,0.029,0.006,0.113,-0.015,-0.025,-0.075
MYO1D (UniProt O94832),0.002,-0.01,-0.036,-0.006,0.016,-0.031,-0.004,0.05,0,-0.042,0.046,-0.418 (active),0.012,-0.027,-0.002
NCAPH (UniProt Q15003),-0.033,0,-0.03,-0.017,-0.017,0.005,0.023,0.013,0.006,-0.017,-0.031,-0.33 (active),0.009,-0.01,-0.004
PAIP2 (UniProt Q9BPZ3),0.136,0.062,-0.047,-0.009,-0.049,0.007,-0.1,-0.087,-0.02,-0.018,0.033,0.054,-0.052,-0.025,-0.027
